Compound activity from PubChem.
HT1080NT lethal: kills 2HG-producing HT-1080-NT fibrosarcoma cells. HT-1080-NT fibrosarcoma viability, CellTiter-Glo ATP luminescence, 48 h. Potency, µM (top dose mostly 46.1 µM), for inactives: top-dose activity, negative = less viability, usual class: cytotoxic. 360,000 tested, 1.6% active;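 also: NT is the 2HG producing partner of a matched IDH1 knockdown line; 0% = DMSO-treated cells and -100% = media-only wells without cells; nearly all actives have a fitted effect of over 55% in size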
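Viability of the 2HG-overproducing fibrosarcoma line after 48 hours of compound exposure at 37 degrees C was determined by luminescence with CellTiter-Glo, and concentration-effect curves were then fitted and categorized.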
KB-3-1 tox: kills parental KB-3-1 adenocarcinoma cells | KB-3-1 viability, CellTiter-Glo ATP luminescence, 72 h | Potency, µM (series often up to 46.1 µM), actives largely listed as cytotoxic | 400,000 tested, 1.4% active; also: % is scaled to controls: 0 for no effect and ±100 for the full control effect; nearly all actives have a fitted effect of over 60% in size
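Parental KB-3-1 viability, qHTS format: 72 h compound exposure, 37 °C; CellTiter-Glo; media-only wells and DMSO plates as controls; concentration-effect fits on corrected data.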
S2 tox: viability counter-screen for ATXN expression inhibitors; S2 cells (HEK-293 line with an ATXN2-luciferase reporter) viability, CellTiter-Fluor protease fluorescence, 24 h; Potency, µM (titrated, usually from 56.7 µM), most hits filed as cytotoxic; 400,000 tested, 0.49% active; AID 651635; also: nearly all actives have a fitted effect of over 40% in size
HT1080 IDH1KD tx: kills HT-1080 cells with IDH1 knockdown; Potency, µM (series often up to 46.1 µM), without a hit: top-dose activity, negative = toxicity, usual class: cytotoxic; 360,000 tested, 2% active; HT-1080 IDH1 knockdown viability, ATP luminescence, 48 h;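 also: 0% = DMSO wells and -100% = cell-free medium wells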
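CellTiter-Glo luminescence after 48 h compound exposure at 37 degrees C of IDH1-knockdown HT-1080 cells in 5% FBS RPMI. %Activity scaled between DMSO wells and cell-free media wells, with curves fitted and assigned curve classes.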
KB-V1 cytotox: KB-V1 MDR subline cytotoxicity | KB-V1 MDR cells viability, CellTiter-Glo, 72 h | Potency, µM (titrated, usually from 46.1 µM), usual class: cytotoxic | 400,000 tested, 3.4% active | AID 1347076; also: % is scaled to controls: 0 for no effect and ±100 for the full control effect; nearly all actives have a fitted effect of over 60% in size
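Potencies derive from concentration-effect curves fitted to normalized luminescence (CellTiter-Glo) of KB-V1 cells treated for 72 h at 37 degrees C in phenol-red-free DMEM containing 10% FBS.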
ATXN2 expr inh: reduces ATXN2 reporter expression in HEK-293 cells | 360,000 tested, 0.72% active | AID 1745845 | HEK-293 ATXN2-luciferase reporter, luminescence, 24 h | Potency, µM (top dose mostly 57 µM), for inactives: top-dose activity change, negative = inhibition, usual class: inhibitors; also: % is scaled to controls: 0 for no effect and ±100 for the full control effect; nearly all actives have a fitted effect of over 55% in size
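ATXN2-luciferase reporter cells (luciferase flanked by upstream and downstream ATXN2 gene portions) were treated 24 h at 37 °C with compounds at up to 57 uM. SteadyGlo luminescence gave expression; GF-AFC fluorescence gave viability.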
* = called active by the depositor; i = inactive; ? = inconclusive; · = no result shown; ! = a repeat was not active; [ ] = dose if it differs, or a comment. Shown are actives, neighbours in structure and some others; about 6.2% of the full set was active somewhere. Calls follow the shape of the dose curve; as a rule, active = well fitted curve in the direction sought with a large enough effect; inconclusive = small, poorly fitted or top-dose-only effect, or another doubt; inactive = no such curve, though single readings can be large; an effect the other way counts as inactive or inconclusive. Potency is read from the fitted curve at half-maximal effect.

SMILES | HT1080NT lethal | KB-3-1 tox | S2 tox | HT1080 IDH1KD tx | KB-V1 cytotox | ATXN2 expr inh
CN1CCN(C(c2ccc(Cl)cc2)c2cc(Cl)c3cccnc3c2O)CC1 (stereo unspecified) | ? | ? | ? | 23µM* | ? | ?
COC(=O)c1c(NC(=S)Nc2cc(OC)c(Cl)cc2OC)sc2c1CCCCC2 | -8% | i | i | 16% | 21µM* | -1%
COc1cccc(NC(=O)CCc2nc(-c3cccs3)no2)c1 | 7.3µM* | i | i | ? | i | -16%
Cc1cc(C)c(NC(=O)Cn2c(=O)n(CCC(C)C)c(=O)c3cccnc32)c(C)c1 | · | i | i | · | i | 11%
Clc1ccc(/C=N/Nc2nnc(-c3ncc[nH]3)c3ccccc23)cc1 | ? | i | i | ? | 7.3µM* | 15%
Cc1cc(C(=O)N/N=C/c2ccc(C)o2)c2ccccc2n1 | 3.3µM* | 1.3µM* | ? | ? | ? | -7%
Cc1nc(C)n(CC(=O)N2CCOc3ccc(CN4CCN(C)C[C@@H]4c4ccccc4)cc3C2)n1 | · | · | i | · | · | ·
Oc1ccccc1-c1nc(NCc2ccccc2)c2ccccc2n1 | ? | i | i | -8% | i | -33%
Cn1cc(/C=C/c2ccc3ccccc3n2)c2ccccc21 | · | ? | · | · | i | ·
COc1cccc(CN(C)C(=O)c2cc(COc3ccc4ncccc4c3)on2)c1 | ? | 4.1µM* | ? | -20% | 4.1µM* | ?
Cc1coc2c1c(C)cc1oc(=O)cc(C)c12 | · | i | i | · | i | 6%
CCN(Cc1ccncc1)Cc1ccc2c(c1)CN(C(=O)c1cccc3c(C)c(C)[nH]c13)CCO2 | · | · | i | · | · | ·
COc1ccc(Cl)cc1C(=O)Nc1nc(C)cc(C)n1 | -1% | i | i | 7% | i | ·
C/C(=N\NC(=O)c1cc(Cl)ccc1O)c1ccc(Br)s1 | -5% | ? | ? | ? | 21µM* | 11%
CCC(CC)NC(=O)CON=C1c2ccccc2-c2ccccc21 | -28% | i | i | -22% | 23µM* | ?
COc1ccc2ccccc2c1/C=N/NC(=O)c1cccc(C)c1 | 3% | i | i | -1% | i | ·
OC(CNCCC(c1ccccc1)c1ccccc1)COc1ccccc1 (stereo unspecified) | ? | i | ? | 23µM* | ? | ?
CC(C)CC(=O)NC(=S)NNC(=O)c1ccc([N+](=O)[O-])cc1 | -19% | ? | i | -23% | i | ?
C/C(=N\NC(=O)c1cc(C)nc2ccccc12)c1ccncc1 | ? | ? | i | 7.3µM* | ? | -6%
O=S(=O)(Nc1cccnc1)c1cccc(C(F)(F)F)c1 | -6% | i | i | 1% | i | -5%
Cn1c(=O)c2c(nc(SCC(=O)Nc3ccccc3F)n2Cc2ccc(Cl)cc2)n(C)c1=O | · | i | i | · | ? | -10%
CC(C)CCC(CCN1CCCC1)c1ccc2c(c1)OCO2 (stereo unspecified) | -11% | i | i | -16% | i | -29%
CCCS(=O)(=O)Nc1ccc(Nc2c3ccccc3nc3ccccc23)c(OC)c1 | -9% | ? | 12µM* | ? | 23µM* | ?
COCc1c(C(=O)N2CCC(N(C)C)C2)cnn1-c1ncc2c(n1)-c1ccccc1CCC2 (stereo unspecified) | · | · | i | · | · | ·
Nc1ncnc2nn(C3OC(CO)C(O)C3O)nc12 (stereo unspecified) | ? | i | ? | 13µM* | ? | ·
SMILES | HT1080NT lethal | KB-3-1 tox | S2 tox | HT1080 IDH1KD tx | KB-V1 cytotox | ATXN2 expr inh
O=C(OCC(F)(F)F)c1cccc(COc2ccc3ccccc3c2)c1 | 3% | i | i | 0%[9.24 µM] | i | 2µM*
CC1=CC(C)(C)Nc2ccc(OC(=O)CN3C(=O)CCC3=O)cc21 | ? | i | i | 2.5µM* | ? | ?
Cc1cccc(-c2nc(CN3CCCC(C(=O)NC4CCCCCC4)C3)c(C)o2)c1 (stereo unspecified) | 20µM* | i | ? | ? | 21µM* | -17%
CCCn1c(=O)[nH]c(=O)c2c1nc(-c1ccccc1OC(F)F)n2CCOC | 2% | i | i | 4% | 18µM* | 0%
CC(=O)NCCNC(=O)c1cnn(-c2nccc(-c3cc(C)sc3C)n2)c1C | · | · | i | · | · | ·
Cc1ccc2c(c1)N(CC(=O)OC(CC(C)C)C(=O)NC1CCCC1)C(=O)CO2 (stereo unspecified) | 5% | i | i | -22% | 3.7µM* | -9%
COC(=O)c1cc(OC)c(OC)cc1NCC(=O)Nc1ccc(C)cc1 | 0% | i | ? | 2% | 23µM* | -1%
Cc1c(CNC2CCCCCC2)c(C(=O)O)c(C)n1Cc1c(F)cccc1Cl | · | i | i | · | ? | 4%
CCc1cccc2c(CCO)c[nH]c12 | · | · | i | · | · | 17%
O=C(c1cccc(S(=O)(=O)N2CCc3ccccc3C2)c1)N1CCN(c2ccc(O)cc2)CC1 | -10% | ? | i | -20% | 13µM* | -32%
CC1CN(S(=O)(=O)c2ccc(C(=O)NCCCn3ccnc3)cc2)CC(C)O1 (stereo unspecified) | 2.1µM* | i | i | 1.8µM* | i | -31%
O=C(Nc1cccc(Cl)c1)Nc1nnc(CSCCOc2ccc(Cl)cc2)s1 | 16µM* | ? | i | 18µM* | i | ?
COC(=O)Nc1ccc(S(=O)(=O)N2CCCCC2)cc1 | -25% | ? | i | -24% | 8.2µM* | 2%
CCCCOc1ccc(C2C(C(=O)c3ccc(C)o3)=C(O)C(=O)N2CC2CCCO2)cc1 (stereo unspecified) | -8% | ? | i | -15% | 12µM* | 7%
CC1Sc2ccc(S(=O)(=O)N3CCC(C(=O)Nc4cccc(Cl)c4)CC3)cc2NC1=O (stereo unspecified) | ? | 15µM* | i | ? | i | ?
CCSc1ccc(C(=O)Nc2cccc(C)n2)cc1[N+](=O)[O-] | -1% | ? | i | -9% | ? | 28%
COc1ccc(-c2nc3c4ccccc4n(CC(=O)N4CCN(c5ccccc5F)CC4)c(=O)n3n2)cc1 | · | i | i | · | i | 5%
COc1cc(C(=O)N2CCNC(=O)C2CC(=O)Nc2ccc(C)c(C)c2)cc(OC)c1OC (stereo unspecified) | · | i | i | · | ? | 9%
O=C1CCC[C@@H]2C[C@@]3(C[C@@H]4CCN1[C@H]24)Nc1cc(Cl)ccc1NC3=NC1CCCCC1 | 1% | i | i | 0% | i | 10%
CC(=O)N(c1ccc(Cl)cc1)C1SC(=O)N(c2ccc(C)cc2)C1=O (stereo unspecified) | 9% | · | · | 18% | · | ·
